This note sets out measurements from PubChem BioAssay (NCI).

Compounds without any hit were thinned out: in the full panel of roughly 79,000, 15% have a hit. Values without a mark were called inactive. The source made the active and inactive calls. Rule as the data show it: active = growth inhibition above about 70%; inactive = the rest.

A short description of test [1]: NCI Yeast Anticancer Drug Screen. Data for the rad50 strain (AID 155).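 Also: 0% = growth of vehicle-only cultures of the same strain.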 The settings on record: S. cerevisiae rad50 strain growth inhibition, active compounds read high. A digest of the protocol:
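Compounds were tested on a yeast strain with an engineered DNA damage repair alteration; the reported value is growth inhibition normalised to vehicle treatment.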

A short description of test [2]: NCI Yeast Anticancer Drug Screen. Data for the mec2-1 strain (AID 157). The settings on record: S. cerevisiae mec2-1 strain, active compounds read high. The essentials: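 mec2-1 yeast strain, carrying an alteration in DNA damage repair or cell cycle control, was exposed to compounds; growth inhibition was measured relative to vehicle-treated controls.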
A short description of test [3]: NCI Yeast Anticancer Drug Screen. Data for the sgs1 mgt1 strain (AID 161).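 Also: 0% = growth of cultures given vehicle only.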 The settings on record: S. cerevisiae sgs1 mgt1 strain, active compounds read high. The essentials:
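Yeast cells carrying a defined DNA-repair defect were exposed to test compounds. Growth inhibition was measured relative to vehicle-treated controls.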

Test [4] in a line: NCI Yeast Anticancer Drug Screen. Data for the cln2 rad14 strain (AID 165).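 Also: 0% = growth equal to vehicle treated cultures.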 The settings on record: S. cerevisiae cln2 rad14 strain, active compounds read high. A digest of the protocol:
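Yeast carrying cln2 and rad14 alterations (cell cycle control and DNA damage repair) were exposed to compounds. Growth inhibition was measured against vehicle-treated controls.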

Test [5] is described as follows: NCI Yeast Anticancer Drug Screen. Data for the bub3 strain (AID 167). The settings on record: S. cerevisiae bub3 mutant strain, active compounds read high. A digest of the protocol:
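Growth of a checkpoint-deficient yeast mutant is measured after compound exposure. Values represent inhibition relative to vehicle.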

A short description of test [6]: NCI Yeast Anticancer Drug Screen. Data for the mlh1 rad18 strain (AID 175). The settings on record: S. cerevisiae mlh1 rad18 strain growth inhibition, active compounds read high. A digest of the protocol: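 Growth inhibition of the yeast strain was measured after compound exposure and expressed relative to vehicle-treated controls. The strain carries defined defects in DNA damage repair.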

Where [7] appears, read: at 5.0 µM (retest, dose inferred, filed as 0.5).
[8] abbreviates: at 50.0 µM (retest, dose inferred, filed as 5.0).

`O=S(=O)(Nc1ccc(-c2ccc(Cl)cc2)cc1)c1ccccc1`: the growth inhibition in test [1] (setting [7]) was 68%; in test [1] (setting [8]) it was 97% (active); in test [1] (at 50.0 µM) it was 92.5% (active); in test [2] (setting [7]), 58%; in test [2] (setting [8]), 99% (active); in test [2] (at 50.0 µM), 93.2% (active). Further, the growth inhibition in test [3] (setting [7]) was 75% (active); in test [3] (setting [8]), -21%; in test [3] (at 50.0 µM) it was 97.8% (active); in test [4] (setting [7]), 19%; in test [4] (setting [8]), 90% (active); in test [4] (at 50.0 µM), 92.3% (active). For the same molecule, the growth inhibition was 38% in test [5] (setting [7]); 98% (active) in test [5] (setting [8]); 95.8% (active) in test [5] (at 50.0 µM); 95% (active) in test [6] (setting [7]); 98% (active) in test [6] (setting [8]); 95% (active) in test [6] (at 50.0 µM).
`CC(=O)OC1=CC2(OC(C)=O)CC(C)(C)C1C1C(=O)C=CC(=O)C12` (stereo not given): the growth inhibition in test [1] (setting [7]) is 8%; in test [1] (setting [8]) it was 14%; in test [1] (at 50.0 µM), 53.1%; in test [2] (setting [7]) it was -8%; in test [2] (setting [8]), 10%; in test [2] (at 50.0 µM), 65.3%. Further, the growth inhibition in test [3] (setting [7]) is 0%; in test [3] (setting [8]), 13%; in test [3] (at 50.0 µM) it was 68.2%; in test [4] (setting [7]) it was 3%; in test [4] (setting [8]) it was -10%; in test [4] (at 50.0 µM), 33.9%. Also, the growth inhibition was 4% in test [5] (setting [7]); 14% in test [5] (setting [8]); 73.8% (active) in test [5] (at 50.0 µM); 5% in test [6] (setting [7]); 21% in test [6] (setting [8]); 17.1% in test [6] (at 50.0 µM).
`COc1ccc2c(c1)n([O-])c1cc(C#N)ccc1[n+]2=O`: the growth inhibition in test [1] (setting [7]) was 94% (active); in test [1] (setting [8]), 97% (active); in test [1] (at 50.0 µM), 96.1% (active); in test [2] (setting [7]), 50%; in test [2] (setting [8]), 97% (active); in test [2] (at 50.0 µM), 45.6%. For the same molecule, the growth inhibition in test [3] (setting [7]) is 41%; in test [3] (setting [8]), 80% (active); in test [3] (at 50.0 µM), 35.9%; in test [4] (setting [7]), 17%; in test [4] (setting [8]), 59%; in test [4] (at 50.0 µM), -11.7%. In addition, the growth inhibition in test [5] (setting [7]) is 33%; in test [5] (setting [8]), 87% (active); in test [5] (at 50.0 µM), 44.9%; in test [6] (setting [7]), 73% (active); in test [6] (setting [8]), 96% (active); in test [6] (at 50.0 µM) it was 28.6%.
Turning to `O=C1c2ccccc2C(O)(c2ccccc2)N1c1ccc([N+](=O)[O-])cc1` (stereo not given), the growth inhibition in test [1] (setting [7]) is 7%; in test [1] (setting [8]) it was 99% (active); in test [1] (at 50.0 µM), 99% (active); in test [2] (setting [7]) it was 10%; in test [2] (setting [8]), 100% (active); in test [2] (at 50.0 µM) it was 99.3% (active). The growth inhibition is 0% in test [3] (setting [7]); 99% (active) in test [3] (setting [8]); 99.3% (active) in test [3] (at 50.0 µM); -3% in test [4] (setting [7]); 99% (active) in test [4] (setting [8]); 98.9% (active) in test [4] (at 50.0 µM). In addition, the growth inhibition was -2% in test [5] (setting [7]); 99% (active) in test [5] (setting [8]); 99% (active) in test [5] (at 50.0 µM); 5% in test [6] (setting [7]); 99% (active) in test [6] (setting [8]); 99.3% (active) in test [6] (at 50.0 µM).
In the case of `Oc1ccc(C(=C(Br)c2ccccc2)c2ccc(O)cc2)cc1`, the growth inhibition in test [1] (setting [7]) is 98% (active); in test [1] (setting [8]), 98% (active); in test [1] (at 50.0 µM), 87.7% (active); in test [2] (setting [7]) it was 99% (active); in test [2] (setting [8]), 99% (active); in test [2] (at 50.0 µM) it was 91.5% (active). Also, the growth inhibition is 99% (active) in test [3] (setting [7]); 99% (active) in test [3] (setting [8]); 85.1% (active) in test [3] (at 50.0 µM); 99% (active) in test [4] (setting [7]); 99% (active) in test [4] (setting [8]); 89.5% (active) in test [4] (at 50.0 µM). The growth inhibition in test [5] (setting [7]) is 99% (active); in test [5] (setting [8]), 99% (active); in test [5] (at 50.0 µM), 89.3% (active); in test [6] (setting [7]) it was 99% (active); in test [6] (setting [8]) it was 99% (active); in test [6] (at 50.0 µM) it was 85.3% (active).
As to `CSC(=S)N/N=C\C(C)=N/N=C(N)N`, the growth inhibition in test [1] (setting [7]) was 14%; in test [1] (setting [8]) it was 92% (active); in test [1] (at 50.0 µM) it was 94% (active); in test [2] (setting [7]), 16%; in test [2] (setting [8]), 93% (active); in test [2] (at 50.0 µM), 74.5% (active). In addition, the growth inhibition in test [3] (setting [7]) was 53%; in test [3] (setting [8]), 92% (active); in test [3] (at 50.0 µM) it was 85.4% (active); in test [4] (setting [7]), -14%; in test [4] (setting [8]), 89% (active); in test [4] (at 50.0 µM), 18.9%. Further, the growth inhibition in test [5] (setting [7]) is -4%; in test [5] (setting [8]), 92% (active); in test [5] (at 50.0 µM), 86.4% (active); in test [6] (setting [7]), 30%; in test [6] (setting [8]), 90% (active); in test [6] (at 50.0 µM), 93.7% (active).
Turning to `CC(C)C1=CC2=CC(=O)C3C(C)(C)CCCC3(C)C2=C(O)C1=O` (stereo not given), the growth inhibition in test [1] (setting [7]) was 90% (active); in test [1] (setting [8]), 88% (active); in test [1] (at 50.0 µM), 87.8% (active); in test [2] (setting [7]) it was 99% (active); in test [2] (setting [8]), 94% (active); in test [2] (at 50.0 µM), 89.8% (active). For the same molecule, the growth inhibition in test [3] (setting [7]) was 98% (active); in test [3] (setting [8]) it was 94% (active); in test [3] (at 50.0 µM), 90% (active); in test [4] (setting [7]), 24%; in test [4] (setting [8]) it was 86% (active); in test [4] (at 50.0 µM), 85.5% (active). Besides, the growth inhibition in test [5] (setting [7]) is 49%; in test [5] (setting [8]) it was 93% (active); in test [5] (at 50.0 µM) it was 87.4% (active); in test [6] (setting [7]), 96% (active); in test [6] (setting [8]) it was 90% (active); in test [6] (at 50.0 µM), 87.5% (active).
Regarding `CC(=O)OCCn1c2nc(=O)[nH]c(=O)c-2nc2cc(C)c(C)cc21`, the growth inhibition in test [1] (setting [7]) is -4%; in test [1] (setting [8]), 18%; in test [1] (at 50.0 µM), 0.8%; in test [2] (setting [7]), 0%; in test [2] (setting [8]) it was 18%; in test [2] (at 50.0 µM), -3.35%. Moreover, the growth inhibition in test [3] (setting [7]) was 1%; in test [3] (setting [8]), 81% (active); in test [3] (at 50.0 µM), 35%; in test [4] (setting [7]), -4%; in test [4] (setting [8]), 2%; in test [4] (at 50.0 µM) it was -42.9%. The growth inhibition is -1% in test [5] (setting [7]); 1% in test [5] (setting [8]); 8% in test [5] (at 50.0 µM); 9% in test [6] (setting [7]); 14% in test [6] (setting [8]); 47.5% in test [6] (at 50.0 µM).
In the case of `C[n+]1c(-c2ccc(/C=N\NC(=O)c3ccc(C(=O)N/N=C/c4ccc(-c5cn6ccsc6[n+]5C)cc4)cc3)cc2)cn2ccsc21`, the growth inhibition in test [1] (setting [7]) is 65%; in test [1] (setting [8]), 98% (active); in test [1] (at 50.0 µM) it was 90.6% (active); in test [2] (setting [7]), 81% (active); in test [2] (setting [8]), 98% (active); in test [2] (at 50.0 µM) it was 86.7% (active). The growth inhibition in test [3] (setting [7]) is 72% (active); in test [3] (setting [8]), 98% (active); in test [3] (at 50.0 µM), 84.5% (active); in test [4] (setting [7]), 27%; in test [4] (setting [8]), 98% (active); in test [4] (at 50.0 µM) it was 86.7% (active). The growth inhibition in test [5] (setting [7]) is 86% (active); in test [5] (setting [8]) it was 98% (active); in test [5] (at 50.0 µM) it was 83.8% (active); in test [6] (setting [7]), 88% (active); in test [6] (setting [8]), 97% (active); in test [6] (at 50.0 µM) it was 91.5% (active).
Regarding `O=C(/C=C/c1ccccc1)CCN1CCOCC1`, the growth inhibition in test [1] (setting [7]) was 21%; in test [1] (setting [8]) it was 99% (active); in test [1] (at 50.0 µM), 91.3% (active); in test [2] (setting [7]), 26%; in test [2] (setting [8]), 99% (active); in test [2] (at 50.0 µM), 85.3% (active). Further, the growth inhibition in test [3] (setting [7]) is 22%; in test [3] (setting [8]), 100% (active); in test [3] (at 50.0 µM), 86.5% (active); in test [4] (setting [7]) it was 0%; in test [4] (setting [8]), 84% (active); in test [4] (at 50.0 µM), 88.7% (active). Also, the growth inhibition is 35% in test [5] (setting [7]); 100% (active) in test [5] (setting [8]); 88.8% (active) in test [5] (at 50.0 µM); 32% in test [6] (setting [7]); 99% (active) in test [6] (setting [8]); 84.7% (active) in test [6] (at 50.0 µM).
